Source: PubChem BioAssay (National Center for Advancing Translational Sciences (NCATS))
HTT aggregate = inhibitors of mutant huntingtin aggregate formation in PC12 cells. Potency, µM (doses to about 46.1 µM), actives largely listed as inhibitors. hit rate 1.1% among 220,000. AID 1688. PC12 HttQ103-GFP aggregates, Acumen cytometry, 40 h; further: nearly all actives have a fitted effect of over 60% in size
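Aggregate formation scored by laser-scanning cytometer (488 excitation, 500–530 emission) in lysed PC12 cells expressing Q103-GFP after 100 nM tebufenozide induction; library tested in dose series, with ATPLite reagent added in the multiplex.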
CBFb RUNX1 block = inhibitors of human CBF-beta and RUNX1 interaction. Q01196+Q13951. AlphaScreen CBFb-His/RUNX1-biotin binding, biochemical. Potency, µM (top dose mostly 59.8 µM), usual class: inhibitors. 230,000 tested, under 10 active. AID 1477
Target sequence (Q01196 whole entry, looked up): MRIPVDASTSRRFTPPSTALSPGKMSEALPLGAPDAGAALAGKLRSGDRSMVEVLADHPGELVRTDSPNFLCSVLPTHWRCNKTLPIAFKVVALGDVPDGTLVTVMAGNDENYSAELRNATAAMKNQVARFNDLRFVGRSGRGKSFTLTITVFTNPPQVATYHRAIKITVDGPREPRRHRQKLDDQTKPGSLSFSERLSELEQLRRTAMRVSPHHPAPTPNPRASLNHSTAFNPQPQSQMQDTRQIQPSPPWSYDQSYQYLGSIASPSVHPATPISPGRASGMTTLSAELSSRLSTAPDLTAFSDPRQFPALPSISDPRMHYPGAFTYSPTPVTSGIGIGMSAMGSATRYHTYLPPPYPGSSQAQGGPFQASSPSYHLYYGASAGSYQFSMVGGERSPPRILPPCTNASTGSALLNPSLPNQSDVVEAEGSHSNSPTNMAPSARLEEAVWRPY
Target sequence (Q13951 whole entry, looked up): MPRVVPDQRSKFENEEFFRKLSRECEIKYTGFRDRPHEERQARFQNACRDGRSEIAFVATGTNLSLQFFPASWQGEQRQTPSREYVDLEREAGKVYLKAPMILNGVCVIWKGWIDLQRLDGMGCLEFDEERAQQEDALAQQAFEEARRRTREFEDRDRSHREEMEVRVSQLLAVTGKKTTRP
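Room-temperature protein-protein interaction test with 30 nM each of His-tagged CBF-beta and biotinylated RUNX1, 15 min with compound, then 90 min with nickel plus streptavidin beads. Signal read in AlphaScreen mode.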
ALDH1A1 inh = blocks purified human ALDH1A1 activity; hit rate 7.3% among 220,000; Purified ALDH1A1, NADH fluorescence, propionaldehyde substrate; Potency, µM (highest dose often 75.3 µM), hits mostly inhibitors; P00352; active means well fitted inhibition curve with a large enough effect, not every such curve was filed as active; inconclusive means small, poorly fitted or top-dose-only effect, or another doubt; inactive means no such curve, though single readings can be large or run the other way
HPGD inh = HPGD (human) dehydrogenase inhibition | purified HPGD, NADH fluorescence kinetic, PGE2 substrate | Potency, µM, usual class: inhibitors | hit rate 4.3% among 150,000; active means well fitted inhibition curve with a large enough effect, not every such curve was filed as active; inconclusive means small, poorly fitted or top-dose-only effect, or another doubt; inactive means no such curve, though single readings can be large or run the other way
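NADH formation kinetics: reaction with 30 uM PGE2 and 1 mM NAD+ (final), 20 nM enzyme, Tris-HCl pH 8 with Tween 20, after 15 min compound preincubation at room temperature. Fluorescence change, last versus first of five reads.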
HTT ATP protect = cytoprotection in Huntington HTT-Q103 PC12 cell model; PC12 HTT-Q103 induced, cytoprotection, ATP luminescence, 40 h; hit rate 0.14% among 230,000; Potency, µM (doses to about 56.4 µM), most hits filed as activators; AID 1471; further: nearly all actives have a fitted effect of over 45% in size
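Rat PC12, Q103 Htt exon1-GFP fusion, ecdysone promoter; tebufenozide inducer 100 nM final; compound titration; qHTS, 1500 cells/well; ATPlite luminescent read.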
PNC inhibitor = inhibitors of perinucleolar compartment assembly | PC3M PTB-GFP, PNC prevalence imaging, 16 h; active compounds read low | activity change (PNC), negative = inhibition, % at 10 µM | hit rate 3.1% among 140,000 | AID 2417;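 active means readout at or below -70, meaning at least 70% loss of cells showing the perinucleolar compartment, a nuclear body marking cancer cells; inconclusive means readout between -30 and a set limit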
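PC3M cells stably expressing PTB-GFP, 750–1000 cells/well, treated 16 h at 37 °C with compound (23 nl of library stock), in duplicate. After paraformaldehyde fixation and Hoechst stain, imaged at 20x; PNC prevalence scored by image analysis.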
A number is an active result; [ ] = another dose, or the depositor's remark. Shown are actives, neighbours in structure and some others; about 11% of the full set was active somewhere. Unless noted, the call rests on the fitted dose curve; in most records, active means well fitted curve in the direction sought with a large enough effect; inconclusive means small, poorly fitted or top-dose-only effect, or another doubt; inactive means no such curve, though single readings can be large; an effect the other way counts as inactive or inconclusive.

For N#Cc1c(-c2ccccc2)no[n+]1[O-] the results were CBFb RUNX1 block inactive, ALDH1A1 inh 5.01µM, HPGD inh inactive and HTT ATP protect inactive.
For CCCc1nnc(SCc2ccc(OC)cc2)n1N the results were HTT aggregate inactive, CBFb RUNX1 block inactive, ALDH1A1 inh inactive, HPGD inh 18µM, HTT ATP protect inactive[0.074 µM] and PNC inhibitor inactive.
O=C1COc2ccc(C(=O)COC(=O)c3cnc(Cl)c(Cl)c3)cc2N1 was read as HTT aggregate inactive, CBFb RUNX1 block inactive, ALDH1A1 inh 1.26µM and HTT ATP protect inactive.
Screening Cc1ccc(C(O)(COC(=O)C(C)C)COC(=O)C(C)C)c(O)c1 returned HTT aggregate inactive[9.22 µM], CBFb RUNX1 block inactive, ALDH1A1 inh 7.94µM and HTT ATP protect inactive[10 µM].
`CCn1c(C)c(C(C)=O)c(N2CCN(c3ccc(OC)cc3)CC2)nc1=S` gave HTT aggregate inactive, CBFb RUNX1 block inconclusive and ALDH1A1 inh 25.1µM.
For CCCCC(c1nnnn1CC1CCCO1)N1CCN(Cc2ccccc2)CC1 (centres undefined) the results were HTT aggregate inactive, CBFb RUNX1 block inactive, ALDH1A1 inh inconclusive, HPGD inh inactive, HTT ATP protect inactive[10 µM] and PNC inhibitor -100.
For O=C(CCC(=O)Nc1ccccc1)N/N=C/c1ccncc1 the results were HTT aggregate inconclusive, CBFb RUNX1 block inactive, ALDH1A1 inh inactive, HPGD inh 22µM, HTT ATP protect inactive and PNC inhibitor inactive.
CCCCCCCCCCCCCCCCCCOC[C@H](COP(=O)([O-])OCC[N+](C)(C)C)OC(C)=O was read as CBFb RUNX1 block inactive, ALDH1A1 inh inactive, HPGD inh inactive and HTT ATP protect inactive.
For Cc1ccccc1C(=O)c1c[nH]c(C(N)=O)c1 the results were HTT aggregate inactive, CBFb RUNX1 block inactive, ALDH1A1 inh 7.94µM, HPGD inh inactive, HTT ATP protect inactive and PNC inhibitor inactive.
Screening CCOC(=O)c1c(-c2ccc(C)o2)csc1NC(=S)NC(=O)c1cccs1 returned HTT aggregate inactive, CBFb RUNX1 block inactive, ALDH1A1 inh 18µM, HPGD inh inconclusive, HTT ATP protect inactive[10 µM] and PNC inhibitor inactive.
`CSCC[C@H](NC(=O)[C@@H]1CCCN1C(=O)[C@H](CCCN=C(N)N)NC(=O)[C@H](CC(C)C)NC(=O)[C@@H]1CCCN1C(=O)[C@@H](NC(=O)[C@@H](N)CCC(N)=O)C(C)C)C(=O)N[C@H](C(=O)N[C@@H](Cc1ccc(O)cc1)C(=O)N[C@@H](CCCCN)C(=O)O)[C@@H](C)O` gave CBFb RUNX1 block inactive.
For CCN(CC)c1ccc(C(=S)NC2CCCCC2)cc1 the results were HTT aggregate inconclusive, CBFb RUNX1 block inactive, ALDH1A1 inh 7.9µM and HTT ATP protect inactive[10 µM].
Screening NCCC[C@@H](CC(=O)N[C@@H]1CCCC[C@H]1C(=O)N[C@H](CC(=O)N[C@@H](CCC(=O)O)CC(=O)O)Cc1c[nH]c2ccccc12)NC(=O)C[C@H](Cc1c[nH]c2ccccc12)NC(=O)[C@@H]1CNCC[C@H]1N returned CBFb RUNX1 block inactive, ALDH1A1 inh inactive, HPGD inh inactive and HTT ATP protect inactive[1.9 µM].
`Cc1ccc(NC(=O)COC(=O)C2CC2(Cl)Cl)cc1C` (centres undefined) gave HTT aggregate inactive, CBFb RUNX1 block inconclusive, ALDH1A1 inh 20µM and HTT ATP protect inactive.
Cc1nn(Cc2ccccc2)c2c1C(c1ccncc1)C(C#N)=C(N)O2 (centres undefined) was read as HTT aggregate inactive, CBFb RUNX1 block inactive, ALDH1A1 inh inconclusive, HPGD inh inactive, HTT ATP protect inactive and PNC inhibitor inconclusive.
For Cc1nn(-c2ccccc2)c(N)c1Sc1ccccc1[N+](=O)[O-] the results were HTT aggregate 3.5µM, CBFb RUNX1 block inactive, ALDH1A1 inh inconclusive, HPGD inh inactive, HTT ATP protect inactive[10 µM] and PNC inhibitor inactive.
`CO[C@H]1COC(=O)[C@H](C)COC(=O)[C@H](C)NC(=O)C/C=C\[C@H]1C` gave CBFb RUNX1 block inactive[13.1 µM], ALDH1A1 inh inactive[13.5 µM] and HTT ATP protect inactive[10 µM].
Screening COC(=O)c1ccc(OC(=O)C2CC(=O)N(c3cccc(C)c3)C2)cc1 (centres undefined) returned HTT aggregate inactive, CBFb RUNX1 block inactive, ALDH1A1 inh 18µM, HPGD inh inconclusive, HTT ATP protect inactive and PNC inhibitor inactive.
COC(C[C@@H](O)CC(=O)COCc1ccccc1)OC was read as HTT aggregate inactive[9.22 µM], CBFb RUNX1 block inactive and HTT ATP protect inactive[10 µM].
Screening S=c1[nH]nc(-c2ccccc2Cl)n1Cc1ccccc1 returned HTT aggregate inactive, CBFb RUNX1 block inactive, ALDH1A1 inh inconclusive and HTT ATP protect inactive.
Screening Cc1cc(=O)oc2cc(Oc3ccc([N+](=O)[O-])cc3[N+](=O)[O-])ccc12 returned HTT aggregate inconclusive, CBFb RUNX1 block inactive, ALDH1A1 inh inconclusive, HPGD inh inactive, HTT ATP protect inactive[10 µM] and PNC inhibitor inconclusive.
Screening COc1cc(S(=O)(=O)N2CCCCC2)ccc1NC(=O)c1ccc(F)cc1 returned HTT aggregate inactive, CBFb RUNX1 block inactive, ALDH1A1 inh inconclusive, HPGD inh inactive, HTT ATP protect inactive and PNC inhibitor inactive.
For COc1ccc2cnn(-c3ccc(C)cc3)c(=O)c2c1OC the results were HTT aggregate inactive[9.22 µM], CBFb RUNX1 block inactive, ALDH1A1 inh inconclusive, HPGD inh 25.1µM, HTT ATP protect inactive and PNC inhibitor inactive.
Screening COc1ccc(NC2c3ccccc3C(=O)N2Cc2ccco2)cc1OC (centres undefined) returned HTT aggregate inactive, CBFb RUNX1 block inactive, ALDH1A1 inh inactive, HPGD inh inactive, HTT ATP protect inactive[10 µM] and PNC inhibitor inactive.
For CCC(=O)O the results were CBFb RUNX1 block inactive, ALDH1A1 inh inactive, HPGD inh inactive and HTT ATP protect inactive.
Screening CCN(CC)S(=O)(=O)c1ccc(N2CCCC2)c(NC(=O)c2ccncc2)c1 returned HTT aggregate inactive[9.22 µM], CBFb RUNX1 block inactive, ALDH1A1 inh 16µM and HTT ATP protect inactive[10 µM].
For COc1cc(/C=C\C(=O)N2CCCCC2=O)cc(OC)c1OC the results were HTT ATP protect inactive.
`O=C(Nc1ccc(NC(=O)c2ccco2)nc1)c1ccccn1` gave HTT aggregate inactive, CBFb RUNX1 block inactive, ALDH1A1 inh 14µM, HPGD inh inactive, HTT ATP protect inactive[10 µM] and PNC inhibitor inactive.
For CCOC(=O)C1(Cc2cccc(OC)c2)CCCN(C(=O)CCc2cccnc2)C1 (centres undefined) the results were HTT aggregate inactive[9.22 µM], CBFb RUNX1 block inactive, ALDH1A1 inh inactive and HTT ATP protect inactive[10 µM].
Screening CCn1c(=O)c([N+](=O)[O-])c(N2CCN(Cc3ccc4c(c3)OCO4)CC2)c2ccccc21 returned HTT aggregate inactive[9.22 µM], CBFb RUNX1 block inconclusive and HTT ATP protect inactive[10 µM].
For CC(C)Cn1c(SCC(=O)N2CCN(C(=O)c3ccco3)CC2)nc2ccccc2c1=O the results were HTT aggregate inactive, CBFb RUNX1 block inactive, ALDH1A1 inh 32µM and HTT ATP protect inactive[10 µM].
